According to PubChem BioAssay (NCATS):
Results filed as inconclusive are left out. Active and inactive are the calls of the source. Calls follow the shape of the dose curve; as a rule, active = well fitted curve in the direction sought with a large enough effect; inconclusive = small, poorly fitted or top-dose-only effect, or another doubt; inactive = no such curve, though single readings can be large; an effect the other way counts as inactive or inconclusive.

Columns and labels:
[1] = qHTS of pediatric cancer cell lines to identify multiple opportunities for drug repurposing: Primary screen for Rh18 cells (AID 1347102); also: nearly all actives have a fitted effect of over 65% in size
Outline: (§1)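 Cells (500-1,000/well) rested 5 h, then received compounds for 48 h; metabolically active cells were measured by CellTiter-Glo luminescence. Final concentrations spanned up to 46 µM (MIPE, 11-point) or 0.59 nM-46 µM (NPC, 8-point) in primary screens, 11-point in follow-ups.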

[2] = qHTS of pediatric cancer cell lines to identify multiple opportunities for drug repurposing: Primary screen for OHS-50 cells (AID 1347103); also: nearly all actives have a fitted effect of over 40% in size
Outline: as §1

[3] = qHTS of pediatric cancer cell lines to identify multiple opportunities for drug repurposing: Primary screen for RD cells (AID 1347104); also: nearly all actives have a fitted effect of over 55% in size
Outline: (§2)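 Luminescence from CellTiter-Glo served as readout of metabolically active cells after 48 h compound exposure. Titrations: MIPE 11-point, from 0.78 nM; NPC 8-point, from 0.59 nM (final). Concentration-response curves came straight from the primary screen.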

[4] = qHTS of pediatric cancer cell lines to identify multiple opportunities for drug repurposing: Primary screen for MG 63 (6-TG R) cells (AID 1347105); also: nearly all actives have a fitted effect of over 50% in size
Outline: as §2

[5] = qHTS of pediatric cancer cell lines to identify multiple opportunities for drug repurposing: Primary screen for control Hh wild type fibroblast cells (AID 1347106);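 also: series mostly up to about 46 µM; a drop in luminescence marks cytotoxicity and a rise apparent proliferation; nearly all actives have a fitted effect of over 55% in size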
Outline: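 Viability after 48 h compound treatment at 37C, 500-1,000 cells/well, read as ATP luminescence with CellTiter-Glo. Primary screens used 11-point (MIPE, 0.78 nM-46 µM) or 8-point (NPC, 0.59 nM-46 µM) final concentrations; follow-up screens used 11-point dilutions.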

[6] = qHTS of pediatric cancer cell lines to identify multiple opportunities for drug repurposing: Primary screen for Rh30 cells (AID 1347107); also: series mostly up to about 46 µM; nearly all actives have a fitted effect of over 75% in size
Outline: as §1

[7] = qHTS of pediatric cancer cell lines to identify multiple opportunities for drug repurposing: Primary screen for Rh41 cells (AID 1347108);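 also: series mostly up to about 46 µM; luminescence drop marks cytotoxic hits; nearly all actives have a fitted effect of over 70% in size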
Outline: as §2

[8] = qHTS of pediatric cancer cell lines to identify multiple opportunities for drug repurposing: Confirmatory screen for NB1643 cells (AID 1347109); also: nearly all actives have a fitted effect of over 45% in size; also: potency is read from the fitted curve at half-maximal effect
Outline: as §1

[9] = qHTS of pediatric cancer cell lines to identify multiple opportunities for drug repurposing: Confirmatory screen for A673 cells (AID 1347110);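 also: cells exposed to compound for 48 h before the viability read; nearly all actives have a fitted effect of over 65% in size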; also: potency is read from the fitted curve at half-maximal effect
Outline: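 Cells plated at 500-1,000/well were treated five hours later with multi-point dilutions up to 46 µM final. After two days, CellTiter-Glo was added and luminescence read.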

[10] = qHTS of pediatric cancer cell lines to identify multiple opportunities for drug repurposing: Confirmatory screen for SK-N-MC cells (AID 1347111); details: SK-N-MC cell viability;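 also: potency is read from the fitted curve at half-maximal effect; cells exposed to compound for 48 h before the readout; nearly all actives have a fitted effect of over 70% in size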
Outline: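 Seed 500-1,000 cells/well; rest 5 h at 37 degrees C. Pin-transfer compounds, 11-point titration. Incubate 48 h. Add CellTiter-Glo, 15 min RT, read luminescence.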

Measured: Potency

C[C@@H]1O[C@@H](OC[C@H]2O[C@@H](Oc3c(-c4ccc(O)c(O)c4)oc4cc(O)cc(O)c4c3=O)[C@H](O)[C@@H](O)[C@@H]2O)[C@H](O)[C@H](O)[C@H]1O
not listed: [8] | [9] | [10]
inactive: all other assays above

C[N+](C)(C)CC(O)CC(=O)[O-] (configuration not stated)
not listed: [8] | [9] | [10]
inactive: all other assays above

CC(C)C[C@@H](N)C(=O)O
not listed: [8] | [9] | [10]
inactive: all other assays above

Cc1ccsc1C(=CCCN1CCC[C@@H](C(=O)O)C1)c1sccc1C
not listed: [8] | [9] | [10]
inactive: all other assays above

NCC1CCC(C(=O)Oc2ccc(CCC(=O)O)cc2)CC1 (configuration not stated)
not listed: [8] | [9] | [10]
inactive: all other assays above

CC1(C)S[C@@H]2[C@H](NC(=O)C(C(=O)O)c3ccccc3)C(=O)N2[C@H]1C(=O)O (some centres not stated)
not listed: [8] | [9] | [10]
inactive: all other assays above

NNC(=O)CP(=O)(c1ccccc1)c1ccccc1
not listed: [8] | [9] | [10]
inactive: all other assays above

CC(=O)N(CC(O)CO)c1c(I)c(C(=O)NCC(O)CO)c(I)c(C(=O)NCC(O)CO)c1I (configuration not stated)
not listed: [8] | [9] | [10]
inactive: all other assays above

C[C@@H](N)C(=O)O
not listed: [8] | [9] | [10]
inactive: all other assays above

O=C(O)COC(=O)Cc1ccccc1Nc1c(Cl)cccc1Cl
not listed: [8] | [9] | [10]
inactive: all other assays above

Cc1ccc(S(=O)(=O)NC(=O)NC2CCCCC2)cc1
not listed: [8] | [9] | [10]
inactive: all other assays above

O=C(O)CNC(=O)c1ccccc1I
not listed: [8] | [9] | [10]
inactive: all other assays above

Cc1c(Cn2ccnc2)c2ccccc2n1CCC(=O)O
not listed: [8] | [9] | [10]
inactive: all other assays above

CC1(c2ccccc2)OC(C(=O)O)=CC1=O (configuration not stated)
not listed: [8] | [9] | [10]
inactive: all other assays above

Cc1cc(C)c(NC(=O)CN(CC(=O)O)CC(=O)O)c(C)c1Br
not listed: [8] | [9] | [10]
inactive: all other assays above

COc1cc(C(=O)NCCCCCC(=O)O)cc(OC)c1OC
not listed: [10]
inactive: all other assays above

C=CCNC(N)=S
not listed: [8] | [9] | [10]
inactive: all other assays above

CCCCCCCCCCCCCCCCN
inactive: [1] | [2] | [3] | [4] | [5] | [7]

CC1(C)S[C@@H]2[C@H](N=CN3CCCCCC3)C(=O)N2[C@H]1C(=O)O
inactive: [1] | [2] | [3] | [4] | [5] | [7]

O=C(Cn1ccnc1[N+](=O)[O-])NCCO
not listed: [8] | [9] | [10]
inactive: all other assays above

Nc1ccncc1N
not listed: [8] | [9] | [10]
inactive: all other assays above

O=C(O)CCC(=O)O
inactive: [1] | [2] | [3] | [4] | [5] | [7]

CCN(CC)CCc1nc(-c2ccccc2)no1
inactive: [1] | [2] | [3] | [4] | [5] | [7]

CC(=O)OCC(=O)[C@@]1(O)CC[C@H]2[C@@H]3CCC4=CC(=O)C=C[C@]4(C)[C@@]3(F)[C@@H](O)C[C@@]21C
active: [8] 10.4 µM | [10] 16.5 µM
not listed: [9]
inactive: all other assays above

Cc1c(N(C)C)c(=O)n(-c2ccccc2)n1C
not listed: [8] | [9] | [10]
inactive: all other assays above

FC(F)(F)C(Cl)Br (configuration not stated)
not listed: [8] | [9] | [10]
inactive: all other assays above

CC(=O)Oc1cccc(C)c1
inactive: [1] | [2] | [3] | [4] | [5] | [7]

CCN(CC)C(=O)c1cccc(C)c1
inactive: [1] | [2] | [3] | [4] | [5] | [7]

Cc1cc(OI)c(C(C)C)cc1-c1cc(C(C)C)c(OI)cc1C
inactive: [1] | [2] | [3] | [4] | [5] | [7]

CC(=O)Nc1ccc(OCCOCCOc2ccc(NC(C)=O)cc2)cc1
not listed: [8] | [9] | [10]
inactive: all other assays above

O=C(Cn1ccnc1[N+](=O)[O-])NCc1ccccc1
active: [9] 1.17 µM | [10] 2.93 µM
inactive: all other assays above

CCS(=O)(=O)CCn1c([N+](=O)[O-])cnc1C
not listed: [8] | [9] | [10]
inactive: all other assays above

OC[C@@H](O)[C@@H](O)[C@H](O)[C@H](O)CO
inactive: [1] | [2] | [3] | [4] | [5] | [7]

COc1ccc(C(=O)N2CCN(CC(=O)N3CCOCC3)CC2)cc1
inactive: [1] | [2] | [3] | [4] | [5] | [7]

CC(=O)N[C@H]1[C@H]([C@H](O)[C@H](O)CO)OC(C(=O)O)=C[C@@H]1N=C(N)N
not listed: [8] | [9] | [10]
inactive: all other assays above

NCc1ccc(S(N)(=O)=O)cc1
inactive: [1] | [2] | [3] | [4] | [5] | [7]

Cn1c([N+](=O)[O-])cnc1COC(N)=O
inactive: [1] | [2] | [3] | [4] | [5] | [7]

CC(=O)OCC(COC(C)=O)OC(C)=O
inactive: [1] | [2] | [3] | [4] | [5] | [7]

COc1ccc(O)cc1
not listed: [8] | [9] | [10]
inactive: all other assays above

CC(=O)Nc1cccc(O)c1
not listed: [8] | [9] | [10]
inactive: all other assays above

COc1ccccc1Oc1c(NS(=O)(=O)c2ccc(C(C)(C)C)cc2)nc(-c2ncccn2)nc1OCCO
not listed: [8] | [9] | [10]
inactive: all other assays above

C[N+](C)(C)CC[N+]1(C)Cc2c(Cl)c(Cl)c(Cl)c(Cl)c2C1
inactive: [1] | [2] | [3] | [4] | [5] | [7]

CC(C)CCOC(=O)c1ccc(N(C)C)cc1
not listed: [8] | [9] | [10]
inactive: all other assays above

CCCCCCCCCCCCCCCCCCO
inactive: [1] | [2] | [3] | [4] | [5] | [7]

CCOC(=O)OC(C)OC(=O)[C@@H]1N2C(=O)[C@@H](NC(=O)[C@H](N)c3ccccc3)[C@H]2SC1(C)C (some centres not stated)
not listed: [8] | [9] | [10]
inactive: all other assays above

CNc1c2c(nn1C)CCCC2
not listed: [8] | [9] | [10]
inactive: all other assays above

Cc1c(C(=O)NCCO)[n+](=O)c2ccccc2n1[O-]
inactive: [1] | [2] | [3] | [4] | [5] | [7]

OCc1ccc(Cl)cc1Cl
not listed: [8] | [9] | [10]
inactive: all other assays above

C1CCN2C[C@@H]3C[C@@H](CN4CCCC[C@@H]34)[C@H]2C1
inactive: [1] | [2] | [3] | [4] | [5] | [7]

CC(=O)N1C[C@H](O)C[C@H]1C(=O)O
inactive: [1] | [2] | [3] | [4] | [5] | [7]

O=C(CCBr)N1CCN(C(=O)CCBr)CC1
not listed: [8] | [9] | [10]
inactive: all other assays above

C/C=C/C(=O)N(CC)c1ccccc1C
not listed: [8] | [9] | [10]
inactive: all other assays above

CC(=O)[C@@]1(O)CC[C@H]2[C@@H]3C[C@H](C)C4=CC(=O)C=C[C@]4(C)[C@@]3(F)[C@@H](O)C[C@@]21C
active: [10] 23.3 µM
inactive: all other assays above

CC1CCN(CCCC(=O)c2ccc(F)cc2)CC1
inactive: [1] | [2] | [3] | [5] | [6]

O=c1[nH]c(=O)n([C@H]2C[C@H](O)[C@@H](CO)O2)cc1I
inactive: [1] | [2] | [3] | [5] | [6]

C=CCSCC1Nc2cc(Cl)c(S(N)(=O)=O)cc2S(=O)(=O)N1 (configuration not stated)
inactive: [1] | [2] | [3] | [4] | [6] | [7]

CC(C(=O)O)c1ccc2c(c1)Cc1cccnc1O2 (configuration not stated)
inactive: [1] | [2] | [3] | [4] | [6] | [7]

CCC(C)(CN(C)C)OC(=O)c1ccccc1 (configuration not stated)
inactive: [1] | [2] | [3] | [4] | [6] | [7]

OCC(O)CS (configuration not stated)
inactive: [1] | [2] | [3] | [4] | [6]
